MLL AF4-AF9 inh = inhibitors of AF4 peptide binding to AF9, primary screen, biochemical, AlphaScreen, biotin-AF4 peptide, FLAG-AF9, single point; inhibition, % at 10 µM; actives 0.47% (n = 350,000); AID 651704, 2012;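 active means every replicate reaching a set inhibition limit, whatever the replicate mean, cut at about 25% in these data; inconclusive means mean inhibition reaches that limit but some replicates miss it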
DENV2 CPE = inhibitors of DENV2 cytopathic effect, primary screen, cell-based, plate reader, single concentration. DENV2-infected cells, cytopathic effect rescue. CPE inhibition, % at 9.99 µM. actives 1.7% (n = 350,000); in the data active means CPE inhibition above about 20%, passing the limit was not always enough; inconclusive means no clear call, values can overlap the other calls; tested in BHK-21 cells
RAD54 inh = inhibitors of human RAD54 branch migration, primary screen, biochemical, fluorescence, single point; DNA repair and recombination protein RAD54-like (Homo sapiens), Q92698; RAD54 Holliday junction branch migration, FAM/BHQ fluorescence; inhibition, % at 10.4 µM; actives 0.14% (n = 360,000);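 active means mean normalized replicate activity at least 40 and at least half of replicates scoring 40 or more; inconclusive means only one of the two criteria met; inactive means mean below 40 and under half of replicates reaching 40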;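 further: inhibitors cause a drop in the FAM fluorescence signal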
Target sequence (Q92698 whole entry, looked up): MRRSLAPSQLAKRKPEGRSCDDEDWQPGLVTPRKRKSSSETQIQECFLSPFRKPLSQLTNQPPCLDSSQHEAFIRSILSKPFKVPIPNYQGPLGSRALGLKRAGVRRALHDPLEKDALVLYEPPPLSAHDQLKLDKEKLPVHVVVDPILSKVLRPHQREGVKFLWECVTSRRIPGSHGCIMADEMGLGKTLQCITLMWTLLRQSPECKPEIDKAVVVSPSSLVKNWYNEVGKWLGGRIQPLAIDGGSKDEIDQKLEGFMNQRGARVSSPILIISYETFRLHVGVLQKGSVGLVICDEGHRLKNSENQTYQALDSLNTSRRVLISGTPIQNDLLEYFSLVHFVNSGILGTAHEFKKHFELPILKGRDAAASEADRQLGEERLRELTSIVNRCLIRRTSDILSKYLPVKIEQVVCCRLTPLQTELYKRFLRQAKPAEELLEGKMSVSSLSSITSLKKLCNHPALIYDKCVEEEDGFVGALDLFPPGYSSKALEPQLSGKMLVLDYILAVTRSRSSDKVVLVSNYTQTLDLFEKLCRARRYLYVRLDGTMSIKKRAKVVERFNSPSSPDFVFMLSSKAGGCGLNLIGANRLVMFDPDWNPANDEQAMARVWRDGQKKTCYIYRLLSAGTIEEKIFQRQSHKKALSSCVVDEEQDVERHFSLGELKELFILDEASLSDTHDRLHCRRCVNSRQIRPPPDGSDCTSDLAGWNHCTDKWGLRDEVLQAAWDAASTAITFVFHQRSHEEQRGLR
RAD52 anneal inh = RAD52 DNA annealing inhibitors, primary screen, biochemical, FRET, single point, set 2 | DNA repair protein RAD52 homolog (Homo sapiens), P43351 | recombinant RAD52 DNA annealing, FRET fluorescence | inhibition, % at 18.7 µM | actives 0.46% (n = 360,000);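 active means every replicate showing at least 50% inhibition; inconclusive means mean inhibition at least 50% but not in every replicate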
dFosB activator = activators of delta FosB homodimer, primary screen, biochemical, fluorescence polarization, TAMRA-CDK5 oligo, single point. purified delta FosB; percent of positive-control signal above neutral wells. actives 0.99% (n = 340,000). activation, % at 25 µM;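 active means mean activation above about 17%, with every replicate also reaching it, limit read from the data, passing the limit was not always enough; inconclusive means only one of the two conditions met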
INS-1E GSIS act = GLuc luminescence reporter in INS-1E cells, primary screen for activators of glucose-dependent secretion of insulin | actives 0.61% (n = 370,000) | activation, % at 16.6 µM | INS-1E GLuc reporter insulin secretion, 2-3 h;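 active means lowest replicate activation of at least 40%, so every replicate reaches that level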
Of the large screens only hits and unclear results are named; the others gave an inactive call; ! = not active in a repeat. Rows were chosen to be rich in hits. Some 3.1% of all compounds tested hit in one or more screens of this group.

C[C@H](CO)N1C[C@H](C)[C@H](CN(C)C(=O)C2CCOCC2)Oc2ncc(Br)cc2C1=O	none (no result: dFosB activator)
CCS(=O)(=O)NCC[C@@H]1CC[C@@H](NC(=O)C2CC2)[C@@H](CO)O1	DENV2 CPE 46 (no result: RAD54 inh, dFosB activator)
COc1ccc(S(=O)(=O)Nc2ccc3c(c2)C(=O)N([C@@H](C)CO)C[C@@H](C)[C@H](CN(C)CC2CC2)O3)cc1	none (no result: dFosB activator)
C[C@H]1CN([C@@H](C)CO)C(=O)c2cc(Br)cnc2O[C@H]1CN(C)C(=O)C1CCOCC1	DENV2 CPE 24 (no result: dFosB activator)
C[C@H]1CN([C@@H](C)CO)C(=O)c2cccc(NS(=O)(=O)c3cccs3)c2O[C@H]1CN(C)C(=O)NC1CCCCC1	none (no result: dFosB activator)
CC(=O)N(C)C[C@@H]1Oc2ncc(-c3cccc(F)c3)cc2C(=O)N([C@H](C)CO)C[C@H]1C	DENV2 CPE inconclusive (no result: dFosB activator)
COc1ccc(-c2cn(CC[C@@H]3CC[C@@H](NC(=O)Nc4ccc(F)cc4)[C@@H](CO)O3)nn2)cc1	none (no result: RAD54 inh, dFosB activator)
NS(=O)(=O)c1ccc(NC(=O)COC(=O)COc2ccc3ccccc3c2)cc1	none
COC(=O)c1sccc1NC(=O)COc1cccc(C)c1	none (no result: RAD54 inh)
CNC(=O)C[C@@H]1CC[C@@H]2[C@H](COc3ccc(NC(=O)c4ccc(F)c(F)c4)cc3C(=O)N2C)O1	DENV2 CPE 97.1 (no result: dFosB activator)
CS(=O)(=O)NCc1ccc(C(=O)NCCOc2ccccc2)cc1	DENV2 CPE 31 (no result: RAD54 inh)
F[B-](F)(F)c1cnc2ccccc2c1	DENV2 CPE 26.2
COc1ccccc1CNC(=O)C[C@@H]1C[C@H]2c3cc(NC(=O)Nc4ccc(C(F)(F)F)cc4)ccc3O[C@H]2[C@@H](CO)O1	DENV2 CPE 36 (no result: dFosB activator)
Cc1ccc2nc(-c3ccc(C#N)cc3)c(Cc3ccccc3C(F)(F)F)n2c1	DENV2 CPE 63.0 (no result: dFosB activator)
Cc1nc(Cc2ccccc2)sc1CC#N	INS-1E GSIS act 42
COCC(=O)Nc1ccc2c(c1)[C@@H]1C[C@@H](CC(=O)N3CCOCC3)O[C@@H](CO)[C@@H]1O2	none (no result: dFosB activator)
C[C@H]1CCCCO[C@H](CN(C)Cc2ccc(C(=O)O)cc2)[C@@H](C)CN([C@@H](C)CO)C(=O)c2cc(NC(=O)CCC(F)(F)F)ccc2O1	none (no result: dFosB activator)
FC(F)(F)c1nc2ccccc2n1CCNc1nc(CN2CCCCC2)cs1	DENV2 CPE 30
CCOC(=O)C1(Cc2ccccc2C)CCCN(C(=O)c2cc(C3CC3)[nH]n2)C1 (stereo not drawn)	DENV2 CPE 25.8
CN(C)CC#Cc1ccc([C@@H]2[C@@H](CO)N3CCCCN(C(=O)Nc4ccccc4F)C[C@@H]23)cc1	DENV2 CPE inconclusive, RAD52 anneal inh 53.6 (no result: dFosB activator)
CC(C)(C)C1CCc2c(sc(NC(=O)c3cccs3)c2C(N)=O)C1 (stereo not drawn)	INS-1E GSIS act 45 (no result: MLL AF4-AF9 inh, DENV2 CPE, RAD52 anneal inh)
CCC(=O)N1CC(=O)N2[C@H](CO)[C@@H](c3ccc(-c4ccccc4C)cc3)[C@H]2C1	none (no result: RAD54 inh, dFosB activator)
CO[C@@H]1CN(C)C(=O)c2cc(NC(=O)C3CC3)ccc2OC[C@H](C)N(C(=O)C2CCCCC2)C[C@@H]1C	none (no result: dFosB activator)
CCOC(=O)c1c(C)n(-c2ccc(C)cc2)c2ccc(OCC(O)CNCC3CCCO3)cc12 (stereo not drawn)	dFosB activator 30 (no result: MLL AF4-AF9 inh, DENV2 CPE, RAD54 inh, RAD52 anneal inh, INS-1E GSIS act)
O=C(NCCS(=O)(=O)N1CCN(c2ccccc2)CC1)C1CC1	DENV2 CPE 104
CC(C)CC#Cc1cnc2c(c1)C(=O)N([C@@H](C)CO)C[C@@H](C)[C@@H](CN(C)C(=O)Cc1ccncc1)O2	DENV2 CPE 28 (no result: dFosB activator)
CCC(C)[C@H]1CNCCN1CCc1cc(C(F)(F)F)cc(C(F)(F)F)c1 (stereo partly drawn)	DENV2 CPE 44
CC(C)NC(=O)Nc1cccc2c1O[C@@H](CN(C)Cc1ccccc1)[C@@H](C)CN([C@H](C)CO)C2=O	none (no result: dFosB activator)
C[C@H](CO)N1C[C@H](C)[C@@H](CN(C)S(=O)(=O)c2ccc(C#N)cc2)OCc2ccccc2-c2c(n(C)c3ccccc23)C1=O	none (no result: dFosB activator)
C[C@@H]1CN([C@@H](C)CO)C(=O)Cc2cc(NC(=O)CCCCCC(=O)Nc3ccccc3N)ccc2O[C@@H]1CN(C)S(=O)(=O)c1ccc(F)cc1	none (no result: dFosB activator)
COCC#Cc1cnc2c(c1)C(=O)N([C@H](C)CO)C[C@H](C)[C@@H](CN(C)S(C)(=O)=O)O2	none (no result: dFosB activator)
CCCCCC(=O)N1C[C@@H](n2cc(C3CC3)nn2)[C@H](O)C[C@@H]1c1ccccc1	DENV2 CPE 25 (no result: dFosB activator)
COc1cccc(-c2c(-c3cc(OC)cc(OC)c3)n(C)c3ccc(Br)cc23)c1	none
O=C(C[C@H]1CC[C@H](NC(=O)CC2CC2)[C@H](CO)O1)NCc1ccc(Cl)cc1	none (no result: dFosB activator)
Cc1noc(C)c1NC(=O)Nc1cccc2c1O[C@H](CN(C)Cc1ccc(C(=O)O)cc1)[C@H](C)CN([C@@H](C)CO)C2=O	DENV2 CPE 26 (no result: dFosB activator)
COc1ccc(NC(=O)Nc2ccc3c(c2)CC(=O)N([C@H](C)CO)C[C@H](C)[C@H](CN(C)S(=O)(=O)c2cn(C)cn2)O3)cc1	DENV2 CPE 27 (no result: dFosB activator)
COc1cc(/C=N/NC(=O)c2nc(-c3ccccc3)n(-c3ccccc3)n2)ccc1O	none (no result: MLL AF4-AF9 inh, DENV2 CPE, RAD52 anneal inh)
COc1cccc(C(=O)Oc2cc(C)[nH]c(=O)c2[N+](=O)[O-])c1OC	DENV2 CPE 101
CNC(=O)C[C@H]1CC[C@@H]2[C@H](COc3ccc(NC(=O)c4ccc(F)c(F)c4)cc3C(=O)N2C)O1	DENV2 CPE 94.8 (no result: dFosB activator)
COc1cc(NC(=O)c2cc(S(=O)(=O)N3CCCCC3)ccc2N2CCOCC2)cc(OC)c1OC	DENV2 CPE 62.7
C[C@@H]1CN([C@@H](C)CO)C(=O)c2cc(NC(=O)c3ccccc3)ccc2O[C@@H](C)CCCCO[C@@H]1CN(C)C(=O)CCCN(C)C	none (no result: dFosB activator)
C[C@@H]1CC2=C(C(=O)OC(C)(C)O2)[C@H](c2ccc(Cl)cc2)O1	INS-1E GSIS act 52 (no result: RAD54 inh, dFosB activator)
COc1ccc(S(=O)(=O)N(C)C[C@@H]2OCCCC[C@@H](C)Oc3ccc(NC(=O)Nc4ccc(C(F)(F)F)cc4)cc3C(=O)N([C@H](C)CO)C[C@H]2C)cc1	DENV2 CPE 22 (no result: dFosB activator)
COc1ccc(/C=C2\SC(=O)N(CCCC(=O)Nc3ccc(C(=O)O)cc3)C2=O)cc1	DENV2 CPE 97 (no result: dFosB activator, INS-1E GSIS act)
C[C@@H]1CCCCO[C@@H](CN(C)S(=O)(=O)c2cccs2)[C@@H](C)CN([C@@H](C)CO)C(=O)c2cc(NS(=O)(=O)c3cccs3)ccc2O1	none (no result: dFosB activator)
CC=Cc1ccc2n(c1=O)C[C@@H]1[C@@H](CO)[C@H](C(=O)N3CCc4ccccc4C3)[C@H]2N1Cc1ccncc1 (mixture of isomers)	none (no result: dFosB activator)
Fc1cccc(CN2[C@@H]3CNC[C@H]2C3c2ccc(-c3ccncc3)cc2)c1 (stereo partly drawn)	MLL AF4-AF9 inh 30.3!, RAD52 anneal inh 65.2! (no result: RAD54 inh, dFosB activator)

Screening data from PubChem BioAssay.
